Reference: PubChem BioAssay (NCATS)
Records with an inconclusive call do not appear. Activity calls are given as the source filed them. Unless noted, calls follow the shape of the dose curve; as a rule, active = well fitted curve in the direction sought with a large enough effect; inconclusive = small, poorly fitted or top-dose-only effect, or another doubt; inactive = no such curve, though single readings can be large; an effect the other way counts as inactive or inconclusive.

Legend:
[1] = Cell Viability - BJ (AID 421; calls by dose curve;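 also: potency is read from the fitted curve at half-maximal effect; cells exposed to compound for 40 hours at 37 °C before readout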); settings: BJ fibroblast viability, qHTS
How it was run: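 Cytotoxicity as drop in intracellular ATP (CellTiter-Glo, 20 min RT) after 40 hr compound exposure of BJ fibroblasts at 37 °C. Titrations scaled between DMSO and 100 uM tamoxifen, Hill-fitted for AC50.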

[2] = Cell Viability - Jurkat (AID 426;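 active = dose-dependent loss of cell ATP signal giving a full or clear fitted curve, ranked by lower potency value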; also: potency is read from the fitted curve at half-maximal effect); settings: qHTS
How it was run: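 qHTS, 1536-well; Jurkat E6-1, 5000 cells/well, complete medium; cpd 40 hr, 37 °C; CellTiter-Glo 20 min RT; luminescence. AC50 by Hill fit.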

[3] = Cell Viability - Hek293 (AID 427;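 active = compounds whose dose-response curve shows a full or clear partial loss of cell viability, called from curve shape rather than a numeric limit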;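 also: potency is read from the fitted curve at half-maximal effect; cells exposed to compound for 40 hours at 37 °C before reading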); settings: qHTS
How it was run: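 Luminescent ATP content (CellTiter-Glo, 20 min at room temperature) was measured after a 40 hr, 37 °C compound exposure of HEK293 cells. AC50 values came from Hill-equation fits of qHTS concentration-response data normalized to DMSO and 100 uM tamoxifen.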

[4] = Cell Viability - MRC5 (AID 434; calls by dose curve;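 also: potency is read from the fitted curve at half-maximal effect; potency reflects cytotoxicity seen as loss of intracellular ATP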); settings: MRC5 lung fibroblast viability, qHTS
How it was run: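 MRC5 normal human lung fibroblasts, 1500 cells/well, exposed to compound for 40 hr at 37 C. Cellular ATP was read by CellTiter-Glo luminescence; data normalized to DMSO and 100 uM tamoxifen, with AC50 from Hill fits.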

[5] = Cell Viability - SK-N-SH (AID 435; calls by dose curve;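 also: potency is read from the fitted curve at half-maximal effect; compound exposure lasted 40 h at 37 °C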); settings: SK-N-SH neuroblastoma cell viability qHTS
How it was run: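 SK-N-SH human neuroblastoma cells (1500/well) were exposed to compounds in complete medium for 40 h at 37 °C, and intracellular ATP was then measured by CellTiter-Glo luminescence. AC50 was taken from Hill fits, normalized to DMSO and 100 uM tamoxifen.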

[6] = target: Mitogen-activated protein kinase 10 (Mus musculus) (UniProt Q61831); assay: JNK3 AlphaScreen Assay (AID 530; active = well fitted curve in either direction with a large enough effect, not every such curve was filed as active;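 also: kinase came from lysate of stimulated human HepG2 cells; signal reports phosphorylation of biotinylated GST-cJun 1-79 at Ser73 with 10 µM ATP; % is scaled to controls: 0 for no effect and ±100 for the full control effect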); settings: JNK3 lysate, c-Jun phosphorylation; series mostly up to 57.1 µM
How it was run: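 Pre-activated (IL-1β/TNFα) JNK3 in HepG2 lysates phosphorylates biotin-GST-cJun(1-79), 10 uM ATP; anti-phospho-cJun(Ser73) AlphaScreen read at room temperature, pH 7.6 Tris buffer. Compounds pre-incubated 15 min as titrations.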

[7] = Cell Viability - N2a (AID 540); settings: N2a mouse neuroblastoma cell viability; activity change, negative = cytotoxicity: at 92.2 µM (top of the series);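 also: plate controls were DMSO alone for no effect and tamoxifen control for full effect; nearly all actives have a fitted effect of over 45% in size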
How it was run: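 Luminescent ATP signal (CellTiter-Glo, 20 min at room temperature) served as the viability read-out after N2a cells were treated with compounds for 40 hours at 37 °C. Concentration-response data were fitted to the Hill equation for AC50.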

[8] = Cell Viability - NIH 3T3 (AID 541); settings: NIH 3T3 cell viability, qHTS; activity change, negative = cytotoxicity: at 92.2 µM (top of the series);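 also: plate controls were DMSO alone for no effect and tamoxifen positive control for full effect; nearly all actives have a fitted effect of over 25% in size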
How it was run: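 Luminescent ATP signal (CellTiter-Glo) served as the viability read-out after NIH 3T3 cells were exposed to compounds over a concentration range for 40 hr at 37 °C. Hill-equation modelling of concentration-response data gave AC50.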

[9] = Cell Viability - HUV-EC-C (AID 542); settings: HUV-EC-C endothelial cell viability, qHTS; series mostly up to 92.2 µM; also: % is scaled to controls: 0 for no effect and ±100 for the full control effect; nearly all actives have a fitted effect of over 35% in size
How it was run: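 qHTS cytotoxicity: HUV-EC-C, 1000 cells/well, 5 hr settle, compound 40 hr 37 °C, CellTiter-Glo, luminescence. AC50 via Hill equation.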

[10] = Cell Viability - H-4-II-E (AID 543); settings: H-4-II-E rat hepatoma viability; series mostly up to 92.2 µM; also: % is scaled to controls: 0 for no effect and ±100 for the full control effect; nearly all actives have a fitted effect of over 35% in size
How it was run: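 Luminescent ATP signal (CellTiter-Glo) served as the viability read-out, with cytotoxicity seen as a concentration-dependent ATP drop. Cells were treated for 40 hours in complete medium. AC50 values derive from Hill-equation modelling.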

[11] = Cell Viability - SH-SY5Y (AID 544); settings: SH-SY5Y neuroblastoma cell viability; viability change, negative = cytotoxic: at 92.2 µM (top of the series); also: nearly all actives have a fitted effect of over 55% in size
How it was run: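 Luminescent ATP read-out (CellTiter-Glo) measures loss of viable SH-SY5Y neuroblastoma cells after 40 hr compound exposure at 37 °C. AC50 values derive from standard Hill modelling of qHTS concentration-response data.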

[12] = Cell Viability - Renal Proximal Tubule (AID 545); settings: renal proximal tubule cells viability, primary cells of rat origin; series mostly up to 91.7 µM; also: nearly all actives have a fitted effect of over 40% in size
How it was run: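 Primary rat renal proximal tubule cells (1000/well) were treated with compounds for 40 hr at 37 °C in complete medium. Intracellular ATP was measured by CellTiter-Glo luminescence, and AC50 values came from Hill-equation fits of concentration-response data.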

[13] = Cell Viability - Mesenchymal (AID 546); settings: mesenchymal cells viability, qHTS; series mostly up to 91.7 µM;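 also: cells exposed to compound for 40 hours before reading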
How it was run: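 Human kidney mesenchymal cells from normal renal glomeruli, 1000 cells/well, rested 5 hr at 37 °C, then treated 40 hr at 37 °C in complete medium. Cellular ATP read by CellTiter-Glo luminescence; AC50 from Hill-equation fits.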

[14] = Cellular Toxicity (caspase-3) HepG2 (AID 654); settings: HepG2 caspase-3 activation, luminescence; series mostly up to 92.2 µM;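 also: cells exposed to compound for 16 hours before reading; 0% = DMSO alone and 100% = caspase signal from 100 µM tamoxifen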
How it was run: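 Cells plated 5 hr at 37 °C, compound added, incubated 16 hr at 37 °C. Caspase-Glo 3/7 reagent followed, 20 min at room temperature, then luminescence read. Activation scored as signal increase; AC50 from Hill fit.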

[15] = Cellular Toxicity (caspase-3) Jurkat (AID 655); settings: Jurkat caspase-3 activation, luminescence; caspase-3 activation: at 92.2 µM (top of the series), DMSO = 0%, tamoxifen = 100%;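 also: cells exposed to compound for 16 h at 37 °C before reading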
How it was run: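 Jurkat cells (5000/well) in complete medium were treated with compounds for 16 hr at 37 °C, then Caspase-Glo 3/7 luminescence was read after 20 min at room temperature. Data normalized to DMSO (basal) and 100 uM tamoxifen (100%); AC50 from Hill fit.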

[16] = Cellular Toxicity (caspase-3) HUV-EC-C (AID 656); settings: HUV-EC-C cells, caspase-3 activation (apoptosis), vehicle = 0, 100 µM tamoxifen = 100%; series mostly up to 92.2 µM
How it was run: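 HUV-EC-C endothelial cells, 1000/well, were pre-incubated 5 hr at 37°C, then exposed to compounds for 16 hr at 37°C. Caspase-Glo 3/7 luminescence was read after 20 min at room temperature. AC50 came from Hill fits, normalized to DMSO and 100 uM tamoxifen.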

[17] = Cellular Toxicity (caspase-3) SHSY5Y (AID 657); settings: SH-SY5Y caspase-3 activation, DMSO zero, 10 µM staurosporine = 100%; series mostly up to 91.7 µM
How it was run: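 SH-SY5Y human neuroblastoma cells (1500/well) were treated with compounds for 16 h at 37 °C, then Caspase-Glo 3/7 luminescence was read after 1 h at room temperature. Data normalized to DMSO and 10 uM staurosporine; AC50 from Hill fits.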

[18] = Cellular Toxicity (caspase-3) BJ (AID 658); settings: BJ fibroblasts, luminescence, normalized: DMSO 0%, staurosporine 100%; series mostly up to 91.7 µM
How it was run: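 BJ human foreskin fibroblasts, 1000 cells/well, treated 16 hours at 37 °C in complete medium; caspase 3/7 activity by Caspase-Glo luminescence after 1 hr at room temperature. Normalized to DMSO and 10 uM staurosporine; AC50 from Hill fits.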

[19] = Cellular Toxicity (caspase-3) MRC-5 (AID 659); settings: MRC-5 cells, luminescence, normalized: DMSO 0%, 10 µM staurosporine 100%; series mostly up to 91.7 µM
How it was run: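 MRC-5 human normal lung fibroblasts, 1500 cells/well, treated 16 h at 37 °C in complete medium. Caspase 3/7 measured by Caspase-Glo luminescence after 1 h at room temperature. Normalized to DMSO and 10 uM staurosporine; AC50 from Hill fit.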

[20] = Cell Viability - HepG2 (AID 433; calls by dose curve;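 also: potency is read from the fitted curve at half-maximal effect; potency for ATP loss meaning cytotoxicity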); settings: qHTS
How it was run: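 HepG2 hepatocellular carcinoma cells (1500/well) were treated with compounds for 40 h at 37 °C in complete medium; intracellular ATP was read by CellTiter-Glo luminescence. Data were normalized to DMSO and 100 uM tamoxifen, and AC50 came from Hill fits.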

OC(CCl)CCl
inactive: Potency [1] > 92 µM | Potency [2] > 92 µM | Potency [3] > 92 µM | Potency [4] > 92 µM | Potency [5] > 92 µM | outcome [6] | activity change, negative = cytotoxicity [7] -4.88% | Potency [8] | Potency [9] | Potency [10] | Potency [11] | Potency [12] | Potency [13] | Potency [14] | caspase-3 activation [15] 0.028% | outcome [16] | outcome [17] | outcome [18] | outcome [19]

O=C(O)c1ccccc1Cl
inactive: Potency [1] > 92 µM | Potency [2] > 92 µM | Potency [3] > 92 µM | Potency [4] > 92 µM | Potency [5] > 92 µM | outcome [6] | activity change, negative = cytotoxicity [7] -6.85% | Potency [8] | Potency [9] | Potency [10] | Potency [11] | Potency [12] | caspase-3 activation [15] -0.163% | outcome [16] | outcome [17] | outcome [18] | outcome [19]

CC(C)=CCC/C(C)=C/C=O
inactive: Potency [1] > 92 µM | Potency [2] > 92 µM | Potency [3] > 92 µM | Potency [4] > 92 µM | Potency [5] > 92 µM | outcome [6] | activity change, negative = cytotoxicity [7] -7.95% | Potency [9] | Potency [10] | Potency [11] | Potency [12] | Potency [14] | caspase-3 activation [15] 0.822% | outcome [16] | outcome [17]

FB(F)F
inactive: Potency [1] > 92 µM | Potency [2] > 92 µM | Potency [3] > 92 µM | Potency [4] > 92 µM | Potency [5] > 92 µM | outcome [6] | activity change, negative = cytotoxicity [7] 5.96% | Potency [8] | Potency [9] | Potency [11] | Potency [14] | caspase-3 activation [15] 1.14% | outcome [16] | outcome [17] | outcome [18] | outcome [19]

CCCCC(CC)CNCC(CC)CCCC (stereo unspecified)
inactive: Potency [1] > 92 µM | Potency [2] > 92 µM | Potency [3] > 92 µM | Potency [4] > 92 µM | Potency [5] > 92 µM | outcome [6] | activity change, negative = cytotoxicity [7] -7.79% | Potency [8] | Potency [9] | Potency [10] | Potency [11] | Potency [12] | caspase-3 activation [15] 1.24% | outcome [16] | outcome [17] | outcome [19]

CCOCCO
inactive: Potency [1] > 92 µM | Potency [2] > 92 µM | Potency [3] > 92 µM | Potency [4] > 92 µM | Potency [5] > 92 µM | outcome [6] | activity change, negative = cytotoxicity [7] -17.9% | Potency [8] | Potency [9] | Potency [10] | Potency [11] | Potency [13] | Potency [14] | outcome [16] | outcome [17] | outcome [18] | outcome [19]

O=C1OC(=O)c2cc([N+](=O)[O-])ccc21
inactive: Potency [1] > 92 µM | Potency [2] > 92 µM | Potency [3] > 92 µM | Potency [4] > 92 µM | Potency [5] > 92 µM | outcome [6] | activity change, negative = cytotoxicity [7] -2.26% | Potency [8] | Potency [9] | Potency [10] | Potency [11] | Potency [13] | caspase-3 activation [15] -2.27% | outcome [16] | outcome [17] | outcome [18] | outcome [19]

FC(F)(F)c1ccccc1Cl
inactive: Potency [1] > 92 µM | Potency [2] > 92 µM | Potency [3] > 92 µM | Potency [4] > 92 µM | Potency [5] > 92 µM | outcome [6] | activity change, negative = cytotoxicity [7] -3.42% | Potency [8] | Potency [9] | Potency [10] | Potency [12] | Potency [13] | Potency [14] | caspase-3 activation [15] 2.68% | outcome [16] | outcome [17] | outcome [18] | outcome [19]

CSc1ccc(C=O)cc1
inactive: Potency [1] > 92 µM | Potency [2] > 92 µM | Potency [3] > 92 µM | Potency [4] > 92 µM | Potency [5] > 92 µM | outcome [6] | activity change, negative = cytotoxicity [7] 0.565% | Potency [8] | Potency [9] | Potency [10] | Potency [11] | Potency [12] | Potency [14] | caspase-3 activation [15] 1.05% | outcome [16] | outcome [17] | outcome [18] | outcome [19]

CCCCCCO
inactive: Potency [1] > 92 µM | Potency [2] > 92 µM | Potency [3] > 92 µM | Potency [4] > 92 µM | Potency [5] > 92 µM | outcome [6] | activity change, negative = cytotoxicity [7] 4.85% | Potency [8] | Potency [11] | Potency [12] | Potency [13] | Potency [14] | caspase-3 activation [15] -0.00564% | outcome [16] | outcome [17] | outcome [18] | outcome [19]

Nc1cc([N+](=O)[O-])ccc1C(=O)O
inactive: Potency [1] > 92 µM | Potency [2] > 92 µM | Potency [3] > 92 µM | Potency [20] > 92 µM | Potency [4] > 92 µM | Potency [5] > 92 µM | outcome [6] | activity change, negative = cytotoxicity [7] 7.91% | Potency [9] | Potency [10] | Potency [11] | Potency [12] | Potency [13] | Potency [14] | outcome [16] | outcome [17] | outcome [18] | outcome [19]

CC(=O)c1ccccc1[N+](=O)[O-]
inactive: Potency [1] > 92 µM | Potency [2] > 92 µM | Potency [3] > 92 µM | Potency [4] > 92 µM | Potency [5] > 92 µM | outcome [6] | activity change, negative = cytotoxicity [7] -16.5% | Potency [8] | Potency [9] | Potency [10] | Potency [11] | Potency [12] | Potency [13] | Potency [14] | outcome [16] | outcome [17] | outcome [18] | outcome [19]
